From PubChem BioAssay
Active and inactive are the calls of the source.

Experiments:
[1] = tested on: Plasmodium falciparum Sir2 (PF13_0152, Sir2A); assay: pfSir2 binders on small-molecule microarrays, primary screen, biochemical, small-molecule microarray, 635 nm fluorescence (AID 1098); settings: small-molecule microarray binding, fluorescence 635 nm; higher = more signal;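 note: score merges spot fluorescence intensity with its signal-to-noise ratio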
[2] = small-molecule microarray binders of probe aDKK1, primary screen, biochemical, biotinylated probe, 635/667 nm fluorescence (AID 1099); settings: higher = more signal;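 note: score merges 667nm spot fluorescence with signal to noise across triplicate slides; reference of the scale not given here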
[3] = small-molecule microarray binders of probe aCHRDL2, primary screen, biochemical, biotinylated probe, 635/667 nm fluorescence (AID 1100); settings: higher = more signal
[4] = splicing luciferase reporter signal modulators, primary screen, spliceosome inhibition project, cell-based, HEK293, splice +/- reporter (AID 1101); settings: luminescence, 24 h, higher = more signal, called active from +8 up or from −8 down;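 note: HEK293 cells carrying a splicing-competent luciferase reporter gene; test concentration not given here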
[5] = biological target: Fibroblast growth factor 10 (Homo sapiens) (UniProt O15520); assay: FGF10 binders on small-molecule microarrays, primary screen, biochemical, small-molecule microarray, 635 nm fluorescence (AID 1102); settings: FGF10 binding, fluorescence 635 nm, higher = more signal
Chain of Fibroblast growth factor 10 (Homo sapiens) (O15520 whole entry, looked up): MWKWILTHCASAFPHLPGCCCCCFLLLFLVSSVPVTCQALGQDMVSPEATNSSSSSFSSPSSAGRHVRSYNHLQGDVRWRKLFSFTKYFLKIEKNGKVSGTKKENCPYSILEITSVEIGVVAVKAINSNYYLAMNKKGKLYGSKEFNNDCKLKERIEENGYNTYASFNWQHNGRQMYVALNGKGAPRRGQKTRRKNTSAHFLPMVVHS

[6] = tested on: glycogen synthase kinase-3 (GSK3A per assay name; protocol says GSK3B); assay: GSK3 binders on small-molecule microarrays, primary screen, biochemical, small-molecule microarray, 635 nm fluorescence, GSK3A (AID 1103); settings: small-molecule microarray binding, fluorescence 635 nm; higher = more signal; note: the record names both GSK3A and GSK3B
[7] = biological target: Epidermal growth factor receptor (Homo sapiens) (UniProt P00533); assay: EGFR binders on small-molecule microarrays, primary screen, biochemical, small-molecule microarray, 635 nm fluorescence (AID 1104); settings: EGFR binding, higher = more signal;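 note: score merges 667 nm emission intensity with spot signal to noise over triplicate slides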
Chain of Epidermal growth factor receptor (Homo sapiens) (P00533 whole entry, looked up): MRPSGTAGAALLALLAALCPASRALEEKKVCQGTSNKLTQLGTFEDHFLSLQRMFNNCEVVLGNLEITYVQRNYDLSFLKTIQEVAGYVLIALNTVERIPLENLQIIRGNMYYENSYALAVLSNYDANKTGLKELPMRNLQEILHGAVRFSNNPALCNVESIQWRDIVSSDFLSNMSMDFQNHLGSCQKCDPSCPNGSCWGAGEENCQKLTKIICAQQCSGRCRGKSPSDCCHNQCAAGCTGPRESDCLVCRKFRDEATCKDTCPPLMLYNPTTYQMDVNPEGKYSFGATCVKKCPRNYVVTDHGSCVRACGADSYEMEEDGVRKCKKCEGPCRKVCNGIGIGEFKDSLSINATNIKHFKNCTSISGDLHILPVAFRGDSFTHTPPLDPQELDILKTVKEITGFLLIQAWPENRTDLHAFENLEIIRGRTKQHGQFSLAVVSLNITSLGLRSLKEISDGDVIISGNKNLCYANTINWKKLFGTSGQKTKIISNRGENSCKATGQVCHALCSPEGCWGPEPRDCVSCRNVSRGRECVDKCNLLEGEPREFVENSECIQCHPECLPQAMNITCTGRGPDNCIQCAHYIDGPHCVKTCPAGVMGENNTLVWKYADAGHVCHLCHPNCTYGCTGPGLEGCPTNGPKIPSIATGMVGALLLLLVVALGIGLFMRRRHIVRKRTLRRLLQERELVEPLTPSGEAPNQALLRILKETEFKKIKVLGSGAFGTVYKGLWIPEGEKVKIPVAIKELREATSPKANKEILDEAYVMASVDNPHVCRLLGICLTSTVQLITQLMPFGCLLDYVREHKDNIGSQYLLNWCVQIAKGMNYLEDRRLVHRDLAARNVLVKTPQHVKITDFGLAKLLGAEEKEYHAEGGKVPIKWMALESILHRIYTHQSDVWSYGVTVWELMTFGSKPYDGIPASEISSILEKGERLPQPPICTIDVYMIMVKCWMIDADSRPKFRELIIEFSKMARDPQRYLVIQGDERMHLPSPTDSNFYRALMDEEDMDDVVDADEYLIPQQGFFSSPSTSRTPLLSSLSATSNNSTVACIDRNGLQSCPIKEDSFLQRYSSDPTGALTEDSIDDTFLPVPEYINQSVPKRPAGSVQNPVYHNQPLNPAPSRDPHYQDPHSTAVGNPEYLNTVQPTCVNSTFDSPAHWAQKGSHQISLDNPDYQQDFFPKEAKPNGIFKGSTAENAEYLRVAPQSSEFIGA

[8] = biological target: Follistatin-related protein 3 (Homo sapiens) (UniProt O95633); assay: FSTL3 binders on small-molecule microarrays, primary screen, biochemical, small-molecule microarray, 635 nm fluorescence (AID 1105); settings: FSTL3 binding, higher = more signal;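 note: score merges emission near 667 nm and signal to noise per printed spot across three slides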
Chain of Follistatin-related protein 3 (Homo sapiens) (O95633 whole entry, looked up): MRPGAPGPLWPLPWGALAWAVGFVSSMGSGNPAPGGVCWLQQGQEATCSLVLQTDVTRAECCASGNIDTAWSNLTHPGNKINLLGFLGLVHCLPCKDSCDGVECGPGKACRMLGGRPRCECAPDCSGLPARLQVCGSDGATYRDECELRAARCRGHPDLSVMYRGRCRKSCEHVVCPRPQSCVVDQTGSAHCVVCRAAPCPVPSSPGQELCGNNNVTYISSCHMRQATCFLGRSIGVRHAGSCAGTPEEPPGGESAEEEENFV

[9] = biological target: Dickkopf-related protein 1 (Homo sapiens) (UniProt O94907); assay: DKK1 binders on small-molecule microarrays, primary screen, biochemical, small-molecule microarray, 635 nm fluorescence scan (AID 1106); settings: DKK1 binding, higher = more signal;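 note: score merges emission near 667 nm with signal to noise over three replicate slides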
Chain of Dickkopf-related protein 1 (Homo sapiens) (O94907 whole entry, looked up): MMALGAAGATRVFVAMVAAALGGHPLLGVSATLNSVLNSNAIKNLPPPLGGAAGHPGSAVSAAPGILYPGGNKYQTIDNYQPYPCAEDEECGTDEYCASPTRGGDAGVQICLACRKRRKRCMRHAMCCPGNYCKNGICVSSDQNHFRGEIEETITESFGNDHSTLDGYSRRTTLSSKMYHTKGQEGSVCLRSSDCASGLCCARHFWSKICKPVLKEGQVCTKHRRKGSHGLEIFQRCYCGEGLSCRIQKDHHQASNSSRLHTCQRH

[10] = tested on: Inhibin beta A chain (activin A); assay: INHBA (activin A) binders on microarrays, primary screen, biochemical, small-molecule microarray, 635 nm fluorescence scan (AID 1107); settings: small-molecule microarray binding, higher = more signal;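 note: mouse activin A protein probed at 4.33 µg/mL on printed slides; score merges bound-protein fluorescence near 667 nm with spot signal-to-noise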

SMILES | composite z-score [1] | composite z-score [2] | composite z-score [3] | z-score [4] | composite z-score [5] | composite z-score [6] | composite z-score [7] | composite z-score [8] | composite z-score [9] | composite z-score [10]
CC(C)CNC(=O)[C@@]1(C)c2ccccc2C(=O)N(C(C)C)[C@H]1c1ccc(CO)cc1 | 1.09 | 0.0084 | 0.567 | -0.0251 (inactive) | -1.42 | -1.29 | -0.741 | -0.542 | -0.854 | 1.26
O=C1O[C@H](c2ccccc2)[C@H](c2ccccc2)N2[C@H]1[C@@H](C(=O)N1CCCCCCC1)[C@]1(C(=O)Nc3ccc(C#CC4=CCCCC4)cc31)[C@H]2c1ccc(O)cc1 | 2.14 | 3.14 | 1.72 | -0.944 (inactive) | 1.67 | 1.5 | 2.04 | 1.69 | 2.71 | 2.04
COc1ccc(C#Cc2ccc3c(c2)[C@]2(C(=O)N3)[C@H](C(=O)N3CCc4cc(OC)c(OC)cc4C3)[C@H]3C(=O)O[C@H](c4ccccc4)[C@H](c4ccccc4)N3[C@@H]2c2ccc(OCCO)cc2)cc1 | 1.07 | -0.029 | -0.13 | 0.8 (inactive) | 1.29 | 1.27 | 0.504 | 1.08 | 0.671 | 0.0787
CO[C@H]1O[C@H](CO)[C@@H](OC(=O)Nc2ccc3c(c2)OCO3)[C@H](OC(=O)Nc2ccc3c(c2)OCO3)[C@H]1OC(=O)Nc1ccc2c(c1)OCO2 | 1.49 | -0.0124 | 0.392 | -0.295 (inactive) | 1.24 | 1.33 | 0.258 | 0.878 | 0.101 | 1.14
COCCn1c(C(=O)N(C)C)cc2c1C[C@H]1CN(C(=O)c3ccccc3)[C@@](Cc3ccc(F)cc3)(C(=O)OC)[C@@H]21 | 0.205 | 1.15 | 0.843 | -1.12 (inactive) | 0.61 | 0.397 | -0.0331 | 0.126 | -0.567 | 0.692
CCOC(=O)C1=CC[C@@H](c2cccc(Cl)c2)N(S(=O)(=O)c2ccc(C)cc2)[C@H]1c1ccc(C#N)cc1 | 1.06 | 0.855 | 0.252 | -0.201 (inactive) | 0.841 | 1.32 | 0.36 | 1.41 | 0.49 | 0.582
C=CCNC(=O)[C@H]1[C@@H]2C(=O)O[C@@H](c3ccccc3)[C@@H](c3ccccc3)N2[C@@H](c2ccc(O)cc2)[C@]12C(=O)Nc1ccc(C#Cc3ccc(OC)cc3)cc12 | 1.53 | 0.257 | 0.536 | 0.338 (inactive) | 0.782 | 1.23 | 0.728 | 1.21 | 0.94 | -0.13
CCCCN1CC=CC23O[C@@H]4/C=C\CCCOC(=O)C4[C@H]2C(=O)N(C(C)CO)[C@@H]3C1=O (stereo not given in full) | 1.62 | -0.292 | -0.305 | -0.577 (inactive) | -0.319 | -0.969 | -0.154 | -0.43 | 0.326 | 0.788
[N-]=[N+]=NCc1ccccc1C[C@]1(C(N)=O)N=C(c2ccc(OCCCO)cc2)O[C@H]1c1ccccc1N=[N+]=[N-] | 0.573 | 0.911 | 1.16 | -0.288 (inactive) | 0.617 | 1 | -0.236 | 0.416 | -0.322 | 1.45
C=C[C@H](C)[C@H](OC(=O)Nc1ccc(OC)cc1)c1ccc(O)c2ccccc12 | 0.443 | -0.26 | 0.242 | -0.632 (inactive) | 0.111 | -0.667 | -0.587 | 0.0608 | -0.0641 | 0.997
COc1ccc([Si](C)(C)[C@@H]2[C@@H](CC(=O)N3Cc4ccccc4C[C@H]3CO)O[C@]3(C(=O)N(Cc4cccc(N5C(=O)COc6ccccc65)c4)c4ccccc43)[C@H]2C)cc1 | 0.321 | 0.542 | -0.602 | -1.82 (inactive) | 0.904 | 0.901 | 0.925 | 1.13 | 1.01 | 0.729
COc1ccc([Si](C)(C)[C@@H]2[C@@H](CCO)O[C@]3(C(=O)N(Cc4cccc(N(C=O)c5ccccc5)c4)c4ccccc43)[C@H]2C)cc1 | 0.883 | 0.0396 | 0.541 | -2.49 (inactive) | -0.0644 | 0.364 | -0.222 | -0.0339 | -0.0116 | 1.03
Cc1ccc(S[C@]2(C(=O)NCc3ccccc3)CC(=O)N(Cc3cc(C(F)(F)F)cc(C(F)(F)F)c3)[C@@H]2c2ccc(CO)cc2)cc1 | 1.3 | -0.614 | -0.711 | 0.0364 (inactive) | -0.431 | -0.817 | -0.662 | -0.247 | -0.422 | 0.283
[N-]=[N+]=NCc1ccccc1[C@H]1OC(c2ccc(OCCCO)cc2)=N[C@@]1(Cc1ccccc1)C(=O)NCC(O)CO (stereo not given in full) | 1.27 | 0.847 | 1.21 | -0.807 (inactive) | 0.782 | 1.27 | -0.187 | -0.751 | -0.651 | 0.33
CCCCN1CC=CC23O[C@@H]4C=CCCOC(=O)C4[C@H]2C(=O)N(CCCO)[C@@H]3C1=O (stereo not given in full) | -1.07 | -0.132 | -0.114 | -1.21 (inactive) | -0.649 | -1.12 | -0.597 | -0.739 | -0.0604 | 0.824
O=C1c2ccccc2[C@@]2(Cc3ccccc3N(Cc3ccccc3)C2=O)[C@H](c2ccc(CO)cc2)N1Cc1ccccc1C(F)(F)F | 1.1 | 0.0463 | 0.847 | 0.0517 (inactive) | -0.665 | -0.866 | -1.09 | -0.71 | -1.38 | 0.581
[N-]=[N+]=NCc1ccccc1C[C@]1(C(=O)NCc2ccccc2)COC(c2ccc(OCCCO)cc2)=N1 | 0.518 | -0.109 | 0.681 | -0.426 (inactive) | 0.447 | 0.431 | 0.0245 | -0.109 | -0.874 | 0.743

SMILES | composite z-score [1] | composite z-score [2] | composite z-score [3] | z-score [4] | composite z-score [5] | composite z-score [6] | composite z-score [7] | composite z-score [8] | composite z-score [9] | composite z-score [10]
CCOC(=O)C[C@H]1[C@H](OC(=O)c2cc3ccccc3oc2=O)[C@@H](NC(=O)c2ccc3ccccc3c2)c2cc(OCCCO)ccc2N1C(=O)c1ccccc1 | 1.38 | -0.151 | -0.413 | -1.28 (inactive) | 1.41 | 0.939 | 0.348 | 0.906 | 0.486 | 0.447
C=CCNC(=O)[C@H]1[C@@H]2C(=O)O[C@@H](c3ccccc3)[C@@H](c3ccccc3)N2[C@@H](c2ccc(OCCO)cc2)[C@]12C(=O)N(C(=O)OCCOC)c1ccc(C#CC3(O)CCCCCC3)cc12 | 1.55 | 0.456 | 0.33 | -0.569 (inactive) | 1.42 | 1.31 | 1.02 | 1.48 | 1.23 | 1.18
CN(C)CCCC[C@@H]1NC(=O)[C@H]2C[C@@H](C(=O)NCCCCCNC(=O)CS)[C@@H](c3ccc(O)cc3)N2C1=O | 0.133 | 0.0417 | 0.308 | 1.1 (inactive) | -1.2 | -0.53 | -0.483 | -1.39 | -0.653 | 0.0182
C=CCC(OC(C)=O)[C@@H]1[C@@H](N(Cc2cc3ccccc3o2)C(=O)c2ccc(-c3ccccc3)cc2)c2cc(OCCCO)ccc2N1C(=O)Cc1ccc2ccccc2c1 (stereo not given in full) | -0.366 | -0.172 | 0.351 | 0.121 (inactive) | -0.0752 | -0.418 | -0.227 | -0.187 | -0.251 | 1.2
CC(C)NC(=O)[C@@]1(c2ccc([N+](=O)[O-])cc2)CC(=O)N(C(C)C)[C@@H]1c1ccc(CO)cc1 | -0.277 | -0.247 | 1.07 | -0.64 (inactive) | -0.907 | -0.153 | -0.761 | -0.867 | -1.56 | -1.45
CCCCCCCCCCC(O)C1C=CC2C(=O)N(c3ccccc3)C(=O)C2N1Nc1ccc([N+](=O)[O-])cc1 (stereo not given) | 1.34 | -0.101 | 0.584 | 0.823 (inactive) | 0.668 | 1.29 | 0.352 | 1.01 | 0.0052 | 0.559
C=CCC(OC(C)=O)[C@@H]1[C@@H](N(Cc2cc3ccccc3o2)C(=O)c2cccc3ccccc23)c2cc(OCCCO)ccc2N1C(=O)Cc1ccc2ccccc2c1 (stereo not given in full) | 0.53 | 0.224 | 0.471 | -0.904 (inactive) | 0.0259 | -0.925 | -0.221 | 0.0969 | -0.0207 | 1.02
COc1ccc([Si](C)(C)[C@H]2[C@H](CCO)O[C@@]3(C(=O)N(Cc4cccc(N5C(=O)c6cccc7cccc5c67)c4)c4ccccc43)[C@@H]2C)cc1 | 1.25 | -0.207 | 0.442 | -1.27 (inactive) | 0.668 | 0.149 | -0.437 | 0.277 | -0.701 | -0.345
CN1C(=O)C2C=CC(C(O)C=Cc3ccc([N+](=O)[O-])cc3)N(N3CCCCC3)C2C1=O (stereo not given) | 1.38 | 1.6 | 1.34 | 1.47 (inactive) | 0.928 | 1.28 | 0.726 | 1.1 | 0.256 | 1.35
COC(=O)[C@@]1(Cc2ccc(OC)cc2)[C@H]2c3cc(C(=O)N4CCCC4)n(CCN4CCOCC4)c3C[C@H]2CN1C(=O)c1ccccc1 | 1.25 | 2.6 | 1.52 | 0.0643 (inactive) | 1.35 | 0.325 | 0.947 | 0.629 | -0.138 | 0.492
COCCn1c(C(=O)N2CCCC2)cc2c1C[C@H]1CN(C(=O)c3ccccc3)[C@@](Cc3ccc(OC)cc3)(C(=O)OC)[C@@H]21 | 0.994 | 1.41 | 1.44 | -1.82 (inactive) | 0.344 | 0.194 | -0.224 | 0.682 | -0.223 | 1.06
CN(C)CCCC[C@@H]1NC(=O)[C@@H]2C[C@H](C(=O)NCc3ccc(F)cc3)[C@H](c3cccc(OCCO)c3)N2C1=O | 1.17 | 0.0666 | 0.0708 | -0.815 (inactive) | 1.36 | 0.833 | 0.267 | 1.17 | 0.314 | -0.218
CN1C(=O)C2C(C1=O)C1C=C(c3ccc(CO)cc3)C2C(C2CC2)N1Cc1cc2c(cc1Br)OCO2 (stereo not given) | 1.65 | 0.0878 | 0.886 | 0.0287 (inactive) | 0.966 | 1.14 | 0.482 | 1.22 | 0.334 | 1.22
COc1ccccc1CN1C(=O)c2ccccc2[C@](Cc2ccccc2I)(C(=O)NCc2ccccc2)[C@@H]1c1ccc(CO)cc1 | 0.17 | 0.131 | 0.875 | 0.164 (inactive) | 0.184 | -0.0893 | -0.593 | -0.457 | -0.341 | 0.9
CCN(CC)c1ccc(N2CC=CC34O[C@@H]5/C=C\CCCOC(=O)C5[C@H]3C(=O)N(CCCO)[C@@H]4C2=O)cc1 (stereo not given in full) | 1.47 | -0.136 | 0.808 | 0.821 (inactive) | -1.04 | -0.422 | -1.48 | -0.88 | -1.75 | -0.222
COCCCNC(=O)[C@@]1(C)c2ccccc2C(=O)N(Cc2ccccc2)[C@H]1c1ccc(CO)cc1 | 1.43 | -0.0769 | 1.02 | -0.626 (inactive) | -0.398 | -0.595 | -0.848 | -1.03 | -1.76 | -0.79
